# The list is not random: actives were taken first. Their share in the collection is about 12%.
# G9a block: G9a (human) methyltransferase inhibition; G9a H3K9 monomethylation, AlphaScreen, 2 h; Potency, µM (titrated, usually from 102 µM), most hits filed as inhibitors; 8.8% of 350,000 active; Q96KQ7; also: nearly all actives have a fitted effect of over 75% in size
#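 Step 1: enzyme (final 20 nM) with compound, 15 min RT. Step 2: substrate peptide 500 nM and SAM 20 uM, 2 h RT. Step 3: anti-H3K9me1 antibody and AlphaScreen beads, 10 min, then plate read.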
# JMJD2A Tudor inh: blocks the human JMJD2A Tudor domain | AlphaScreen JMJD2A-Tudor / H3K4me3 peptide binding | O75164 | Potency, µM (doses to about 114 µM), usual class: inhibitors | 4.4% of 390,000 active; also: nearly all actives have a fitted effect of over 50% in size
# Target sequence (O75164 whole entry, looked up, the tested form may be a part): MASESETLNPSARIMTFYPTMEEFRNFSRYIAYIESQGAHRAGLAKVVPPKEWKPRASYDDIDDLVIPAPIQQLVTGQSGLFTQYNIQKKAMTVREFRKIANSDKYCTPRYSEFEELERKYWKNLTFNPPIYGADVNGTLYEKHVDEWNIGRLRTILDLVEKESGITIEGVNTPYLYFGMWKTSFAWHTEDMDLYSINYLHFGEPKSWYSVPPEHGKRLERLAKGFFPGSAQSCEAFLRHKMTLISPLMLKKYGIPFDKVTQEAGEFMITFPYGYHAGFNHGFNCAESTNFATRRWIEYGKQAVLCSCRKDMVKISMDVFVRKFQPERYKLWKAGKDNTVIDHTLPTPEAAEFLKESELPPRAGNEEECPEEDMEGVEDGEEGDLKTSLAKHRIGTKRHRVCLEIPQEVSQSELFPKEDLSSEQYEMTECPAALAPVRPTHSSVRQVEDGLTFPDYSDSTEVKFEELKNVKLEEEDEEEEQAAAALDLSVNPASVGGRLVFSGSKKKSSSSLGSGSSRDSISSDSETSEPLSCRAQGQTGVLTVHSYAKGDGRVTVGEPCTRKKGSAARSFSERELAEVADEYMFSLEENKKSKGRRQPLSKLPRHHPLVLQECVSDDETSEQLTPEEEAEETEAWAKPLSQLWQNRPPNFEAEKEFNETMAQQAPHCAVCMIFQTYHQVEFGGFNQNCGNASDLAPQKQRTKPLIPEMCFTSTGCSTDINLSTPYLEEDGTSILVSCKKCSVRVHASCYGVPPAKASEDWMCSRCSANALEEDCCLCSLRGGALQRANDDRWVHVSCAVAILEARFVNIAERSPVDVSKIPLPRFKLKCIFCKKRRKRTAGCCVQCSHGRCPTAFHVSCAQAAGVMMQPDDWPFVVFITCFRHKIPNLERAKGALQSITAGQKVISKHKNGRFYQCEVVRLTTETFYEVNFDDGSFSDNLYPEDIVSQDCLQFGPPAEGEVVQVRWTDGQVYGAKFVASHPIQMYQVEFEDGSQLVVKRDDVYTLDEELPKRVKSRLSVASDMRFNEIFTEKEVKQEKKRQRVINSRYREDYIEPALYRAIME
# BAZ2B block: BAZ2B (human) inhibition; Q9UIF8; AlphaScreen BAZ2B-H3K14Ac peptide displacement; Potency, µM (doses to about 114 µM), most hits filed as inhibitors; 4.4% of 360,000 active; also: nearly all actives have a fitted effect of over 60% in size
#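 BAZ2B (50 nM) with biotin-H3(5-23)K14Ac peptide (50 nM) in PBS pH 7.4, 0.01% Tween-20, preformed 30 min, then compound 30 min at room temperature; top concentration 110uM. AlphaScreen streptavidin donor/nickel chelate acceptor beads (10 ug/mL final), 20 min dark, signal read.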
# HP1b binding inh: blocks HP1-beta chromodomain binding to methylated histone tails; Potency, µM (series often up to 114 µM), hits mostly inhibitors; AID 540317; 0.56% of 390,000 active; AlphaScreen HP1-beta / biotin-H3K9me3 peptide binding; also: nearly all actives have a fitted effect of over 70% in size
#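 Compound inhibition of the preformed complex between 50 nM HP1-beta and 50 nM biotinylated H3K9me3 peptide was read by AlphaScreen. Buffer was PBS pH 7.4 with 0.01% Tween-20. Incubations ran 30 min at room temperature, with 10 ug/mL donor/acceptor beads.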
# Sfp PPTase inh: Sfp phosphopantetheinyl transferase inhibition; Q9F4F7; Biochemical Sfp PPTase activity, qHTS; Potency, µM, actives largely listed as inhibitors; 3.5% of 310,000 active;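 also: the enzyme is Sfp with the accession as filed and its product quenches rhodamine fluorescence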
#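 Fluorescence-quenching assay: 15 nM Sfp-PPTase preincubated 15 min at room temperature with compound, then 5 uM rhodamine-CoA and 12.5 uM BHQ-2-labelled YbbR peptide added. Fluorescence (ex 525/em 598 nm) read at start and after 30 min; difference gives rate.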
# Hits are given with their value; i = inactive; ? = inconclusive; nt = no result shown; ! = not confirmed by another sample; [ ] = dose if it differs, or a comment. Calls follow the shape of the dose curve; as a rule, active = well fitted curve in the direction sought with a large enough effect; inconclusive = small, poorly fitted or top-dose-only effect, or another doubt; inactive = no such curve, though single readings can be large; an effect the other way counts as inactive or inconclusive.
SMILES,G9a block,JMJD2A Tudor inh,BAZ2B block,HP1b binding inh,Sfp PPTase inh
O=CC(Br)P(=O)(N1CCOCC1)N1CCOCC1 (centres undefined),nt,i,i,i,25µM
COC(=O)C1=C(N)Oc2cc(C)oc(=O)c2C12C(=O)Nc1ccccc12 (centres undefined),i,?,nt,i,i
CCCCC(=O)N/N=C/c1c(O)n(Cc2ccco2)c(=O)[nH]c1=O,?,?,50µM,i,i
C/C=C1/CN2[C@@H]3C4CO[C@@H]3c3c([nH]c5cc(OC)ccc35)[C@@H]2CC14 (some centres undefined),nt,i,nt,i,nt
CN(C)c1ccc(C=C2C=CC=C2)cc1,nt,18µM,nt,22µM,nt
O=C(CSc1ccc(Cl)cc1)NC1=NN(c2ccccc2)C(=O)C1,i,?,?,i,i
COc1ccc(NC(=O)c2cccn(Cc3ccc(Cl)cc3)c2=O)c(OC)c1,i,i,i,i,nt
CCc1ccc(-n2c(O)c(/C=N/NC(=O)c3ccncc3)c(=O)[nH]c2=O)cc1,i,?,56µM,i,i
O=C(O)[C@@H]1CSC(c2cccnc2)N1 (some centres undefined),nt,nt,nt,nt,40µM
c1ccc(C(c2ccccc2)N2CCN(c3ccc4ccccc4n3)CC2)cc1,i,i,i,i,i
CCS(=O)(=O)C1=NN2C(=N)/C(=C\c3ccc(OC(=O)c4ccco4)cc3)C(=O)N=C2S1,40µM,i,?,i,?
CC1CN=C(Nc2ccccc2)S1 (centres undefined),i,i,i,i,i
CCN1CC2([N+](=O)[O-])CC=C(Cl)C([N+](=O)[O-])(C1)C2 (centres undefined),i,i,i,i,i
CCN1CCN(S(=O)(=O)c2ccc(Cl)nc2)CC1,i,i,i,i,i
Cn1c(O)c(/C=C2\C=Nc3ccc(Br)cc32)c(=O)n(C)c1=O,i,i,i,i,i
CCOC(=S)SSC(=S)OCC,?,nt,nt,nt,5.6µM
CCC(C)c1ccc(N2C(=O)NC(=O)/C(=C/c3cccn3CCOc3ccc(C)cc3)C2=O)cc1 (centres undefined),i,i,i,i,i
CN1C(=O)C(=Cc2cc([N+](=O)[O-])ccc2N2CCCCC2)C(=O)N(C)C1=O,i,i,?,i,i
COC(=O)C1=C(c2ccc(F)cc2OCc2ccccc2)C[C@@H]2CC[C@H]1N2C(=O)NCCNC(C)=O,i[0.501 µM],i,i,i,nt
N#Cc1c(/N=C/C2C(=O)NC(=S)NC2=O)sc2c1CCCC2,28µM,i,?,i,22µM
CCN(CC)CCN=Cc1c(O)n(Cc2ccco2)c(=O)[nH]c1=O,nt,i,i,i,i
Cc1ccc(-n2c(CNCc3ccc(F)cc3)nc3ccccc3c2=O)cc1,i,i,i,i,i
O=C1OC(=O)C2C1[C@@H]1CC[C@H]2O1 (some centres undefined),?,?,i,i,i
Cc1ccc(OCC(=O)N2CCN(CCc3ccncc3)CC2)cc1,i,i,i,i,nt
CC(C)n1c(=O)c(C=Nc2ccc(S(N)(=O)=O)cc2)c(O)n(Cc2ccco2)c1=O,?,i,?,i,i
SMILES,G9a block,JMJD2A Tudor inh,BAZ2B block,HP1b binding inh,Sfp PPTase inh
O=C1c2ccccc2-c2cc3ccccc3cc21,nt,i,nt,i,nt
CCC(C)N=Cc1c(O)n(-c2ccccc2)c(=O)[nH]c1=O (centres undefined),10µM,i,i,i,i
C=CCn1c(C)c(C=C2C(=O)NC(=O)NC2=O)c2ccccc21,50µM,i,i,i,i
NCC(O)c1cc(O)c(O)cc1F (centres undefined),9.5µM!,10µM,i,?,nt
Cc1cccn2c(=O)c(/C=C(\C#N)c3nc4ccccc4s3)c(Oc3ccc(F)cc3)nc12,i,i,i,i,nt
CC(=O)N1N=C(c2c(O)n(C)c(=O)n(C)c2=O)CC1c1ccccc1 (centres undefined),40µM,i,i,i,i
CCCCCC[C@H]1C(=O)O[C@H](C)[C@H](NC(=O)c2cccc(NC=O)c2O)C(=O)O[C@@H](C)[C@@H]1OC(=O)CC(C)C,nt,nt,nt,nt,i
CC(=O)N1c2ccc(S(=O)(=O)NCC3CCC(C(=O)Nc4cc(C)cc(C)c4)CC3)cc2CC1C (centres undefined),i,i,?,i,nt
CCCCCCNC(=O)N[C@H](Cc1ccc(O)cc1)C(=O)NCCC[C@H]1CN2C(=NC[C@H]2CCC)N1CC1CCC1,i[12.7 µM],nt,79.4µM,nt,7.94µM
O=C(O)c1c[nH]c2ccc(S(=O)(=O)N(CCCl)CCCl)cc12,18µM,i,i,i,i
CCN(CC)c1ccc(N=Cc2c(O)n(-c3ccc(Cl)cc3)c(=O)[nH]c2=O)cc1,nt,i,i,i,i
Cc1cc(/C=C2\C(=O)NC(=O)N(c3ccc(Cl)cc3)C2=O)c(C)n1C,nt,i,i,i,i
CCCCCSc1cc(O)c(C(CNC)C(C)C)cc1OC (centres undefined),11µM,?,?,i,i
CN1CCN(CC(=O)Nc2ccc([N+](=O)[O-])cc2C(=O)c2ccccc2)CC1,i[12.7 µM],i,i,i,i
Cc1ccc(-n2c(O)c(C=NCc3ccco3)c(=O)[nH]c2=S)cc1C,?,i,?,i,20µM
CNC(C(=O)c1ccccc1)C(OC(C)=O)c1cccc([N+](=O)[O-])c1 (centres undefined),50µM,i,i,i,i
CCOC(=O)c1c(/N=C/C2C(=O)NC(=S)NC2=O)sc(C)c1C,35µM,nt,i,nt,25µM
CCN(CC)c1ccc(N=Cc2c(O)n(-c3ccc(OC)cc3)c(=O)[nH]c2=O)cc1,50µM,i,i,i,?
C1CCCN(C2CCNCC2)CC1,?,i,i,i,i
Cc1cccc(CN2CCN(Cc3ccc(Cl)cc3)CC2)c1,7.08µM,1.12µM,31.6µM,?,?
COc1cc(OC)c(OC)cc1CNCCc1ccc(F)cc1,nt,63µM,i,i,i
C/C(=N\NC(N)=O)c1c(O)n(C)c(=O)n(C)c1=O,?,40µM,nt,i,56µM
O=C(CO)C(O)C(O)C(O)CO (centres undefined),i[12.7 µM],56µM,i,i,i
CCOC(=O)c1cc(C)sc1/N=C/C1C(=O)NC(=S)NC1=O,40µM,?,i,i,20µM
CCCCC(=O)N/N=C/c1c(O)n(C2CC2)c(=S)[nH]c1=O,i,i,?,i,i
SMILES,G9a block,JMJD2A Tudor inh,BAZ2B block,HP1b binding inh,Sfp PPTase inh
S=c1[nH]nc(-c2ccco2)n1Cc1ccccc1,?,7.1µM,i,i,i
CCN1C(=O)NC(=O)/C(=C\c2cn(CC(=O)N3CCCCC3)c3ccccc23)C1=O,i,i,i,i,i
COc1ccc(N2C(=O)NC(=O)/C(=C\c3ccccc3[N+](=O)[O-])C2=O)cc1,8.9µM,i,i,i,40µM
O=C1NC(=O)N(Cc2ccc(F)cc2)C(=O)/C1=C\C=C\c1ccco1,40µM,i[11.4 µM],56µM,i,?
CN(C)c1ccc(C=C(C#N)C#N)cc1,i,i,i,i,i
CCOC(=O)c1ccc(NC(=O)C2C3C=CC(O3)C2C(=O)O)cc1 (centres undefined),35µM,nt,i,nt,i
NC(=S)N/N=C/c1coc2ccccc2c1=O,i,i,i,i,i

# Compound activity (PubChem BioAssay)
